Only some compounds are listed: those with a hit (about 5.2% of all), similar ones and a draw of the others.
Tau fluor cs: counter-screen for tau fibril formation inhibitors | tau K18 P301L Alexa594 fluorescence, heparin fibrillization | Potency, µM (doses to about 57.7 µM) | 280,000 compounds, 0.93% hits | AID 1463; also: nearly all actives have a fitted effect of over 55% in size
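Human K18 P301L tau (15 uM unlabeled plus 0.24 uM Alexa 594-labeled, final) in 100 mM sodium acetate pH 7 was mixed with compound and 20 uM heparin and incubated 6 hr at 37 C.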
Sfp PPTase inh: blocks B. subtilis Sfp PPTase activity. Q9F4F7. Biochemical Sfp PPTase activity, qHTS. Potency, µM, hits mostly inhibitors. 310,000 compounds, 3.5% hits. AID 1490;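 also: the enzyme is Sfp with the accession as filed and its product quenches rhodamine fluorescence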
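Step 1, compound plus 15 nM Sfp-PPTase, 15 min, room temperature. Step 2, add rhodamine-CoA (5 uM) and BHQ-2-YbbR (12.5 uM). Step 3, read 525/598 nm fluorescence at 0 and 30 min.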
Tau ThT inhib: tau fibrillization inhibition (ThT binding). 270,000 compounds, 2.1% hits. Potency, µM (series often up to 57.4 µM), most hits filed as inhibitors. P10636. recombinant tau K18 P301L, heparin-induced fibrillization, ThT fluorescence; also: nearly all actives have a fitted effect of over 55% in size
Target sequence (P10636 561-689 P618L limits assumed): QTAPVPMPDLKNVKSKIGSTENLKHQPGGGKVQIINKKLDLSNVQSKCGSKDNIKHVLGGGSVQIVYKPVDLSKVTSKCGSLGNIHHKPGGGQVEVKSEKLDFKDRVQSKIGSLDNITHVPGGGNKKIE
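Using a mix of unlabeled (15 uM) and Alexa 594-labeled (0.24 uM) tau K18 P301L, heparin-triggered fibrillization over 6 hr at 37 C was scored by ThT fluorescence.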
Coupling enz: inhibits coupling enzyme system, counter-screen for aldolase hits | 290,000 compounds, 0.67% hits | activity change, negative = inhibition, % at 58.2 µM, hits read low | coupling enzyme system counterscreen, AmpLite Red fluorescence | AID 2472; in the data active = activity change below about -30%
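First, compound is pin-transferred into glyceraldehyde-3-phosphate coupling-enzyme reagent at 57.5 uM final and held 10 min at RT. Next, substrate, coupling system and AmpLite Red are added. After 20 min RT, fluorescence (525/598 nm) is read.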
Tau FP inhib: tau fibrillization inhibition (FP). P10636. K18 P301L tau heparin fibrillization, Alexa594 FP, 6 h. Potency, µM (doses to about 57.7 µM), most hits filed as inhibitors. 280,000 compounds, 0.39% hits. AID 1468; also: nearly all actives have a fitted effect of over 55% in size
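K18 P301L tau (15 uM unlabeled/0.24 uM Alexa 594-labeled, final) + compound + heparin 20 uM final; 100 mM NaOAc pH 7; 6 hr 37 C; ThT 30 uM final added, 1 hr RT; FP ex 555/em 632 nm.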
Sfp PPTase conf: confirmation of Bacillus subtilis Sfp PPTase inhibitors. shares compounds with Sfp PPTase inh. Sfp PPTase enzymatic assay, qHTS titration. Potency, µM (doses to about 114 µM), usual class: inhibitors. 380 compounds, 79% hits
Target sequence (Q9F4F7 whole entry, looked up): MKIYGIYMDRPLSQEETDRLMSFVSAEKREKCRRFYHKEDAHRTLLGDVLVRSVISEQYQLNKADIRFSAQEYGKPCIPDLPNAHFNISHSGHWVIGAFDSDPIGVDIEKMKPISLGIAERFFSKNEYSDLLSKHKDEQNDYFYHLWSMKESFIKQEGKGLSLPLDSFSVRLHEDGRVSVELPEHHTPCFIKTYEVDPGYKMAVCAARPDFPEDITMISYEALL
Sfp gel assay: Inhibits B. subtilis Sfp phosphopantetheinylation. purified Sfp, gel-based phosphopantetheinylation read-out. shares compounds with Sfp PPTase inh. 210 compounds, 20% hits. Potency, µM, usual class: inhibitors;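 active = potency below 100 µM; inconclusive = dose-dependent response but potency above 100 µM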;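 also: potency is an IC50 for inhibitors of Sfp transfer activity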
Each line names hits and unclear results; the compound was inactive in the other large screens (follow-up assays come after a bar, where shown). Unless noted, calls follow the shape of the dose curve; as a rule, active = well fitted curve in the direction sought with a large enough effect; inconclusive = small, poorly fitted or top-dose-only effect, or another doubt; inactive = no such curve, though single readings can be large; an effect the other way counts as inactive or inconclusive.

Nc1c(C(=O)Nc2ccccc2)sc2nc(-c3cccnc3)ccc12	Sfp PPTase inh 7.94µM, Tau ThT inhib inconclusive | Sfp PPTase conf 29.6µM | Sfp gel assay inconclusive
O=C(O)Cc1sc(Nc2ccc(Cl)cc2)nc1-c1cccs1	Tau fluor cs inconclusive, Sfp PPTase inh 1.26µM, Tau ThT inhib inconclusive | Sfp PPTase conf 59.1µM
CC(=O)c1c(C)oc2ccc(N(C(=O)Oc3ccccc3)S(=O)(=O)c3ccc(C(C)(C)C)cc3)cc12	none (no result: Sfp PPTase inh, Coupling enz)
CCOC(=O)C[n+]1c(C)sc2ccc(OC)cc21	Sfp PPTase inh 1µM, Tau ThT inhib 28.2µM, Tau FP inhib inconclusive | Sfp PPTase conf 6.63µM | Sfp gel assay inactive
Cn1cccc1CC(=O)N/N=C/C(Cl)=C/c1ccccc1	Tau ThT inhib inconclusive
CC(C)(C)C(=O)OCOP(=O)(COCCn1cnc2c(N)ncnc21)OCOC(=O)C(C)(C)C	Sfp PPTase inh 56.2µM (no result: Tau fluor cs, Tau ThT inhib, Coupling enz, Tau FP inhib) | Sfp PPTase conf inconclusive | Sfp gel assay inconclusive
C=CCCCCCCCCC(=O)OC	none (no result: Tau fluor cs, Tau ThT inhib, Coupling enz, Tau FP inhib)
CN(C)C(=O)CN1C(=O)c2cccc3cccc1c23	none (no result: Tau fluor cs, Tau ThT inhib, Tau FP inhib)
CCN(CC)c1ccc(NC(=O)c2ccccc2)cc1S(=O)(=O)Nc1ccccc1OC	Sfp PPTase inh 3.16µM | Sfp PPTase conf 6.63µM
Cc1cc(NC(=O)CN2C(=O)CC(c3ccco3)Sc3ccccc32)no1 (stereo not drawn)	Sfp PPTase inh 2.51µM | Sfp PPTase conf 14.8µM | Sfp gel assay inactive
CC1=C(C(N)=O)N2C(=O)[C@@H](NC(=O)Cc3ccccc3)C2SC1 (stereo partly drawn)	Sfp PPTase inh 25.1µM | Sfp PPTase conf 4.49µM | Sfp gel assay 0.92µM
O=C(O)c1ccc(-n2c(=O)c3ccccc3c3ccccc3c2=O)cc1	Sfp PPTase inh 7.94µM | Sfp PPTase conf 74.4µM | Sfp gel assay inconclusive
CCOc1ccc(C(=O)CC(NCc2cccs2)C(=O)O)cc1 (stereo not drawn)	Sfp PPTase inh 11.2µM, Tau ThT inhib inconclusive, Tau FP inhib inconclusive | Sfp PPTase conf 37.3µM
COc1ccc(OC)c(Nc2nc(=O)c3cccnc3s2)c1	Sfp PPTase inh 2.82µM, Tau ThT inhib inconclusive, Tau FP inhib inconclusive | Sfp PPTase conf 18.7µM
CC(=O)O[C@@]12CO[C@@H]1C[C@H](O)[C@@]1(C)C(=O)[C@H](O)C3=C(C)[C@@H](OC(=O)C(O)[C@@H](NC(=O)OC(C)(C)C)c4ccccc4)C[C@@](O)([C@@H](OC(=O)c4ccccc4)[C@H]21)C3(C)C (stereo partly drawn)	Sfp PPTase inh 6.31µM (no result: Tau fluor cs, Tau ThT inhib, Coupling enz, Tau FP inhib) | Sfp PPTase conf 14.8µM | Sfp gel assay inactive
O=C1NC(c2ccccc2)(C(F)(F)F)SC2=CCCCCN12 (stereo not drawn)	Sfp PPTase inh 20µM, Tau ThT inhib inconclusive | Sfp PPTase conf 46.9µM | Sfp gel assay inactive
O=C(CSc1nnc(-c2ccncc2)o1)c1cccc([N+](=O)[O-])c1	Tau ThT inhib inconclusive
C=CC1=C(C(=O)O)N2C(=O)[C@@H](NC(=O)C(N=O)c3csc(N)n3)[C@H]2SC1 (stereo partly drawn)	Sfp PPTase inh 31.6µM | Sfp PPTase conf 41.8µM | Sfp gel assay 55.6µM
CCOC(=O)CSC1=Nc2ccccc2C2=NC(CCC(=O)NCc3ccccc3)C(=O)N12 (stereo not drawn)	none (no result: Sfp PPTase inh, Coupling enz)
CC=CC1=C(C(=O)O)N2C(=O)[C@H](NC(=O)[C@H](N)c3ccc(O)cc3)[C@@H]2SC1	Sfp PPTase inh 39.8µM, Tau ThT inhib 22.4µM, Tau FP inhib inconclusive | Sfp PPTase conf 37.3µM | Sfp gel assay 18.5µM
CCC(C)(C)n1nnnc1C(c1ccc(O)c(OC)c1)N1CCc2ccccc2C1 (stereo not drawn)	Sfp PPTase inh 3.55µM, Tau ThT inhib inconclusive | Sfp PPTase conf 5.91µM
N#CC1=C(N)OC2=C(C(=O)CC(c3ccccc3)C2)C1c1ccc2c(c1)OCO2 (stereo not drawn)	Tau fluor cs inconclusive
N#C/C(=C/c1ccc(N2CCOCC2)o1)c1ccc(Cl)cc1	Tau fluor cs inconclusive, Sfp PPTase inh 0.708µM, Tau ThT inhib 15.8µM, Coupling enz -46.7, Tau FP inhib inconclusive | Sfp PPTase conf 13.2µM
Cn1c(SCC(=O)c2ccc3c(c2)OCCO3)nnc1C(F)(F)F	none
Cc1cccc2cc3c(nc12)SC(=NCC1CCCO1)N(Cc1ccco1)C3 (stereo not drawn)	Sfp PPTase inh 3.55µM, Tau ThT inhib inconclusive | Sfp PPTase conf 6.63µM | Sfp gel assay 6.17µM
CS(=O)(=O)c1ccc2nc(NC(=O)c3ccco3)sc2c1	none
N[C@@H](C(=O)N[C@@H]1C(=O)N2C(C(=O)O)=C(Cl)CS[C@H]12)c1ccccc1	Sfp PPTase inh 50.1µM, Tau ThT inhib 28.2µM, Tau FP inhib inconclusive | Sfp PPTase conf 74.4µM | Sfp gel assay 55.6µM
CCC1CN(C(=O)Nc2cccc3c2CCCC3)c2cc(C)ccc2O1 (stereo not drawn)	none (no result: Sfp PPTase inh, Coupling enz)
Oc1cc2c(cc1O)[C@H]1c3ccc(O)c(O)c3OC[C@@]1(O)C2	Tau fluor cs inconclusive, Sfp PPTase inh 3.98µM, Tau ThT inhib 17.8µM, Tau FP inhib inconclusive | Sfp PPTase conf 8.35µM | Sfp gel assay 2.06µM
CCOC(=O)Cn1c(=O)n(CC2CCCO2)c2nc(-c3ccccc3F)nc(C(N)=O)c21 (stereo not drawn)	none (no result: Sfp PPTase inh, Coupling enz)
CCOc1ccc(Nc2sc(C(=O)c3ccc4c(c3)OCO4)c(N)c2S(=O)(=O)c2ccc(C)cc2)cc1	none (no result: Sfp PPTase inh, Coupling enz)
CCOC(=O)c1c(C)[nH]c(C2=NNC(=NC3CC3)SC2)c1C	Tau fluor cs inconclusive, Sfp PPTase inh 7.08µM, Tau ThT inhib 15.8µM, Tau FP inhib inconclusive | Sfp PPTase conf 41.8µM

Bioassay records: PubChem BioAssay, National Center for Advancing Translational Sciences (NCATS)
